# Bioassay records (PubChem BioAssay)
# ELG1 genotox = qHTS screen for small molecules that induce genotoxicity in human embryonic kidney (HEK293T) cells expressing luciferase-tagged ELG1; 1.3% of 330,000 active; Potency, µM (highest dose often 46 µM), actives largely listed as activators; HEK293T ELG1-luciferase reporter, luminescence, 16 h; also: nearly all actives have a fitted effect of over 60% in size
#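 After overnight (16 hr) compound treatment at 37 °C, ELG1-luciferase HEK293T cells were lysed with ONE-Glo; luminescence quantified 30 min later at room temperature.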
# NPC1 prom act = qHTS Assay for NPC1 Promoter Activators; Huh7 NPC1 promoter luciferase reporter, 24 h; Potency, µM (series often up to 9.22 µM), actives largely listed as activators; 2.4% of 320,000 active; AID 485313, 2010; also: nearly all actives have a fitted effect of over 60% in size
#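 Luminescence from an NPC1 promoter-driven luciferase reporter in stably transfected Huh7 cells was measured after 24 h compound treatment at 37 °C, followed by 10 min ambient incubation with luciferase detection reagent.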
# SMN2 splice up = qHTS Assay for Enhancers of SMN2 Splice Variant Expression; HEK293 SMN2-luciferase splicing reporter, luminescence, 30-36 h; 2.8% of 210,000 active; Potency, µM (top dose mostly 46.1 µM), actives largely listed as activators; also: nearly all actives have a fitted effect of over 55% in size
#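 HEK293 cells carry an SMN2 […]–luciferase reporter in which exon 7 inclusion puts luciferase in frame. Cells were plated 10-12 h before compound addition, then incubated 30-36 h at 37C. ONE-Glo luminescence was read; sodium butyrate at 4.5 mM final served as control.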
# Rab9 promoter act = qHTS Assay for Rab9 Promoter Activators; Potency, µM (highest dose often 9.22 µM), usual class: activators; 2.8% of 320,000 active; Huh7 Rab9 promoter-luciferase reporter, luminescence, 24 h; also: nearly all actives have a fitted effect of over 60% in size
#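 Huh7 cells stably carrying Rab9 promoter–luciferase reporter, plated 1500 cells/well, compound added after 2 h and incubated 24 h at 37 °C; luciferase luminescence then read after 10 min with detection reagent.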
# Luc counter = Counterscreen for Luciferase (Kinase-Glo TM) Inhibition | AID 1379, 2008 | Potency, µM (doses to about 38.3 µM), usual class: inhibitors | Kinase-Glo luciferase, ATP luminescence, 8 min | 0.28% of 200,000 active | Luciferin 4-monooxygenase (Photuris pensylvanica), Q27757; also: nearly all actives have a fitted effect of over 60% in size
#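 Luminescence was the read-out, taken after 8-minute incubation at ambient temperature. Luciferase turned over luciferin with 10 uM ATP in imidazole pH 7.2 buffer containing KCl, MgCl2, Tween 20 and BSA.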
# FLuc counter = qHTS profiling assay for firefly luciferase inhibitor/activator using purifed enzyme and Km concentrations of substrates (counterscreen for miR-21 project); Luciferin 4-monooxygenase (Photinus pyralis), P08659; purified FLuc, Km substrates, luminescence inhibition; Potency, µM (top dose mostly 57.5 µM), most hits filed as inhibitors; 6.9% of 360,000 active; AID 588342, 2011; also: nearly all actives have a fitted effect of over 55% in size
# Target sequence (P08659 whole entry, looked up): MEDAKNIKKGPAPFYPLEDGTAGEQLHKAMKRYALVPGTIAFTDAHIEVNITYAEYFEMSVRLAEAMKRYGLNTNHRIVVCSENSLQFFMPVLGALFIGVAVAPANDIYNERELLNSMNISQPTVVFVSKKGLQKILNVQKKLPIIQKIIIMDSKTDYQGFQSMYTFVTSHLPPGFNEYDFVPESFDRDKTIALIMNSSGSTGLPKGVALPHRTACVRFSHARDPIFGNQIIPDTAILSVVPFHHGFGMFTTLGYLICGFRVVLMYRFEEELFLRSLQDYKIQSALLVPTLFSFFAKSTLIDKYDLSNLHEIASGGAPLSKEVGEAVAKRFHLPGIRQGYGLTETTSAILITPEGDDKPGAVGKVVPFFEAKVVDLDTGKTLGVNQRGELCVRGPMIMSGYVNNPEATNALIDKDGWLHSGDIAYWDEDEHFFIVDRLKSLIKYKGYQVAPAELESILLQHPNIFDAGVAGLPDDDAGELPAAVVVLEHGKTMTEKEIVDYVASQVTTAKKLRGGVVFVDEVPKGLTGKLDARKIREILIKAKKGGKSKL
#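 Purified P. pyralis luciferase, 10 nM final, with Km-level 10 uM D-luciferin and 10 uM ATP in 50 mM Tris acetate pH 7.5, 10 mM Mg acetate, 0.01% Tween-20, 0.05% BSA; 6-point qHTS titration about 60 µM downward; luminescence read.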
# Numbers stand for hits; – = inactive; ? = inconclusive; · = no result shown; [ ] = dose if it differs, or a comment. Shown are actives, neighbours in structure and some others; about 7.4% of the full set was active somewhere. Calls follow the shape of the dose curve; as a rule, active = well fitted curve in the direction sought with a large enough effect; inconclusive = small, poorly fitted or top-dose-only effect, or another doubt; inactive = no such curve, though single readings can be large; an effect the other way counts as inactive or inconclusive.
SMILES,ELG1 genotox,NPC1 prom act,SMN2 splice up,Rab9 promoter act,Luc counter,FLuc counter
CCN(CC)S(=O)(=O)c1cccc(-c2nnc(SCCCC(=O)c3ccccc3)o2)c1,–,–,–,–,–,?
OCC(O)C(O)C(O)C(O)C(O)CO (stereo not given),·,·,–,·,–,·
O=C(c1cc(-c2cccc(Cl)c2)on1)N1CCN(c2ccc(F)cc2)CC1,–,–,·,–,·,–
Cc1ccccc1-c1nc(C#N)c(N2CCC(C)CC2)o1,–,–,·,–,·,24µM
COc1cc2c(cc1OC)C1O[C@](CCCCN3C(=O)c4ccccc4C3=O)(C2)Oc2cc(C)n(Cc3ccccc3)c(=O)c21,·,–[1.84 µM],·,–[1.84 µM],·,–[11.5 µM]
COc1ccc(CNC(=O)COC(=O)c2cccs2)cc1,–,–,·,–,·,23.9µM
CCOc1ccc(-n2c(=O)c3c(C)c(C)sc3n(CC(=O)NCCc3ccccc3)c2=O)cc1,·,·,–,·,·,–
O=c1c2ccccc2nc(N/N=C/c2c(O)ccc3ccccc23)n1O,–,–,–,–,–,1.9µM
CCn1c(NC(=O)c2cccc(Cn3cc(Cl)cn3)c2)nc2ccccc21,–,–,–,–,–,–
COc1cc(OC)c2c(-c3cccc(-c4ccc(N(C)C)cc4)c3)cc(=O)oc2c1,2.6µM,·,·,·,–,·
CC(=O)NC(Cc1ccccc1)C(=O)OCC(=O)c1ccc(Br)cc1 (stereo not given),–,–,–,–,–,–
CCOC(=O)CNC(=O)O[C@@H]1C(=O)c2cc(Br)ccc2O[C@H]1c1ccc2c(c1)OCO2,·,·,–,·,–,·
N#C/C(=C\c1c(Oc2ccc(F)cc2)nc2ccccn2c1=O)c1nc2ccccc2s1,·,·,–,·,·,–
Cc1ccc2nc3c(c(Nc4ccc(C)c(C)c4)c2c1)CCC3,·,·,–,·,·,–
CC(=O)COc1ccc2c3c(c(=O)oc2c1C)CCCCC3,7.31µM,?,?,?,–,–
Cc1c(NC(=O)c2ccc3c4c(cccc24)CC3)c(=O)n(-c2ccccc2)n1C,–,–,–,–,–,–
COc1cccc(Nc2nc3cc(Cl)c(Cl)cc3nc2-n2nc(C)cc2C)c1,·,·,–,·,·,–
CC1=C(C#N)C(=O)NC(=O)/C1=C\c1ccc(-c2ccc(C)cc2[N+](=O)[O-])o1,–,–,–,–,–,26.9µM
O=C(Nc1cccnc1)C1OCCc2ccccc21 (stereo not given),–,–,–,–,–,–
Cc1cc(C(=O)CSc2nnc(N)s2)c(C)n1Cc1ccco1,1.8µM,0.45µM,?,0.45µM,–,3µM
CC1CCN(C(=O)Cn2c(SCC(=O)Nc3ccc(F)cc3)nc3ccccc32)CC1,·,·,·,·,·,–
O=C(c1cc(-c2cccc(Cl)c2)on1)N1CCCCCC1,21µM,2.5µM,·,2.8µM,·,11µM
Cn1ncc(Br)c1C(=O)Nc1c(F)c(F)cc(F)c1F,–,–,25µM,–,–,–
Cc1ccc(-c2nc(C#N)c(NCC3CCCO3)o2)cc1 (stereo not given),?,?,13µM,?,–,21µM
O=C(/C=C/c1ccccc1[N+](=O)[O-])NCc1ccc(Cl)cc1,–,–,–,–,–,–
SMILES,ELG1 genotox,NPC1 prom act,SMN2 splice up,Rab9 promoter act,Luc counter,FLuc counter
COc1ccc(NC(=O)C2CCN(S(=O)(=O)c3c(C)noc3/C=C/c3cccs3)CC2)cc1Cl,·,·,–,·,·,–
Cc1cc2ncc(-c3ccc(Cl)cc3)c(N)n2n1,15µM,?,13µM,4µM,–,9.5µM
CCOc1ccc(NC(=O)c2ccc(OC)cc2)cc1,–,?,–,–[1.84 µM],–,?
CCCn1nnc(NC(=O)c2ccc(OC)cc2)n1,18.4µM,3.98µM,?,?,–,21.3µM
COc1ccc(NC(=O)CN2C(=O)C(C)(C)c3cc(S(=O)(=O)N4CCCCC4)ccc32)cc1Cl,·,·,·,·,·,–
COc1cc(NC(=O)Cn2c(SCc3ccc(F)cc3)nc3cccnc32)cc(OC)c1,·,·,·,·,·,–
Cc1ccc(-n2ncc3c(Nc4ccccc4C)ncnc32)cc1,·,·,·,·,·,3.38µM
Cc1nn(-c2ccccc2)c(Cl)c1/C=N/NC(=O)C1COc2ccccc2O1 (stereo not given),–,–,–,–,–,7.6µM
CCn1nc(NS(=O)(=O)c2cccc3nonc23)c2cc3ccc(C)cc3nc21,–,–,·,–,·,30.1µM
Cc1ccc2nc(SCC(=O)Nc3ccc(C#N)cc3)[nH]c2c1,·,·,–,·,·,–
O=C(COc1ccccc1Cl)N1CCc2ccccc21,9.2µM,2µM,·,1.3µM,·,6.7µM
O=C(Nc1ccc(NC(=O)C2CC2)cn1)c1ccccc1Cl,?,–,25µM,–,–,?
CCN1CCN(S(=O)(=O)c2ccc(C(=O)Nc3sc4c(c3C(N)=O)CCN(CC)C4)cc2)CC1,–,–,·,–,·,–
CCCCOc1ccc(-c2ncc(Cl)cn2)cc1,13µM,2.5µM,13µM,1.8µM,–,2.7µM
CC(C)C[C@@H](CC(=O)N[C@@H](CCC(=O)O)CC(=O)O)NC(=O)[C@@H]1CNCC[C@H]1NC(=O)C[C@@H](NC(=O)C[C@H](Cc1ccccc1)NC(=O)[C@@H]1CCCC[C@H]1N)C(C)C,·,·,–,·,–,·
COc1ccc(C(=O)Nc2ccc3c(c2)N(C2CCCC2)C(=O)c2ccccc2S3)cc1OC,·,·,·,·,·,–
Cn1c(=O)[nH]c2nnc(-c3ccc(Cl)c(Cl)c3)nc2c1=O,?,0.708µM,·,?,·,3.38µM
OCc1nc2ccccc2n1CCCOc1ccc(Br)cc1,·,·,–,·,–,11µM
O=C(COC(=O)c1cccs1)Nc1nc(-c2ccccc2)cs1,–,–,·,–,·,–
O=C1c2ccccc2S(=O)(=O)N1Cc1nc2ccccc2s1,–,?,–,–,–,19µM
CCS(=O)(=O)c1ncc(Cl)c(C(=O)N2CCN(c3cccc(Cl)c3)CC2)n1,·,·,–,·,·,·
C=CCn1c2ccccc2c(=O)c2cc(C#CC3(O)CCCCC3)ccc21,?,1.26µM,·,0.708µM,·,0.757µM
CCOC(=O)N1CCN(C(=O)C2CCCN(c3nc4ccc(OCC)cc4s3)C2)CC1 (stereo not given),–,–,–,–,–,12µM
COc1ccc(C)cc1NC(=O)Nc1ccc2c(c1)CCC2,–,–,·,–,·,9.53µM
COc1ccc(SC[C@H](CC(C)C)N2CCN(C)CCC2=O)cc1,?,?,·,–,·,?
SMILES,ELG1 genotox,NPC1 prom act,SMN2 splice up,Rab9 promoter act,Luc counter,FLuc counter
COc1ccc(-c2nc(-c3cccnc3)no2)cc1OC,?,?,·,?,·,17µM
COc1cc(-c2cc(=O)c3c(O)cc(O)cc3o2)ccc1O,?,–,·,–,·,15.1µM
O=C(/C=C/c1cccs1)c1ccc(N2CCOCC2)cc1,?,3.5µM,–,2.2µM,?,0.24µM
O=C(CSc1nc2ccccc2nc1Cc1ccccc1F)Nc1cccc(C(F)(F)F)c1,·,·,–,·,·,–
CCOC(=O)c1cccc(NC(=O)c2nn(-c3ccc(OC)cc3)c(=O)c3c2c2ccccc2n3C)c1,·,·,–,·,·,–
c1csc(-c2noc(COc3ccc4c(c3)CCCC4)n2)c1,18µM,4µM,13µM,2.8µM,–,11µM
CCOC(=O)Cn1c(=O)oc2cc(S(=O)(=O)N3CCN(c4ccc(F)cc4)CC3)ccc21,·,·,–,·,·,–
Nc1ccc2oc(-c3ccccc3Cl)cc(=O)c2c1O,16µM,3.2µM,11µM,4µM,–,6.7µM
